The values below come from PubChem BioAssay AID686978 (National Center for Advancing Translational Sciences (NCATS), 2013).

Hit rate of the full screen: of about 420,000 compounds, about 64,000 (15%) were called active. Roughly 27% stayed inconclusive and do not appear here. The list is a sample of the results. A number with no mark means an inactive call. The call rests on the fitted dose curve; in most records, active means well fitted inhibition curve with a large enough effect; inconclusive means small, poorly fitted or top-dose-only effect; inactive means flat fitted curve, though single readings scatter.
On the % scale 0 is the no-effect control and ±100 the full control effect; potency means the concentration at half of the fitted maximal effect.

The experiment is described as follows: qHTS for Inhibitors of human tyrosyl-DNA phosphodiesterase 1 (TDP1): qHTS in cells in absence of CPT. Further: nearly all actives have a fitted effect of over 55% in size. The conditions noted are these: DT40 Tdp1-/- hTDP1 cells, no CPT, ATP luminescence, 48 h; activity change, negative = growth inhibition: at 46.2 µM (top of the series). The method in brief:
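Camptothecin absent (DMSO only). Human TDP1-complemented DT40 knockout cells, 400 cells/well, 37 °C for minimum 48 hr; ATP measured via CellTiter-Glo, 30 min dark incubation, luminescence.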
For orientation: Quantitative high-throughput screening tests each substance at several concentrations.
In the case of `COc1ccccc1CNC(=O)CCCn1c(=O)c2ccccc2n(CC(=O)Nc2ccc(C)cc2Cl)c1=O`, the “activity change, negative = growth inhibition” value was -24.6%.
With `COc1cc(C(=S)N2CCOCC2)cc(OC)c1OC(=O)c1cc([N+](=O)[O-])cc([N+](=O)[O-])c1`, the “activity change, negative = growth inhibition” value was -7.83%.
Take `CN(C(=O)c1ccc2c(c1)N(Cc1cccc(Cl)c1)C(=O)c1ccccc1S2=O)C1CCCCC1` (centres undefined): the Potency is 23.1 µM (active).
Consider `C=CCn1c(COc2ccccc2F)nnc1SCC(=O)N1CC(=O)Nc2ccccc21`, for which the “activity change, negative = growth inhibition” value was 0.578%.
For the compound `Cc1ccc(-n2c(SCC(=O)NCCC3=CCCCC3)nc3n[nH]c(C)c3c2=N)cc1Cl`, the Potency was 3.26 µM (active).
Turning to `O=C(CCc1ccc(S(=O)(=O)NC2CCCCC2)cc1)NCc1ccccc1`, the “activity change, negative = growth inhibition” value was -22.2%.
As for `COc1cc(NS(=O)(=O)c2ccc(N/C=C(\C=O)c3nc4cc(Cl)ccc4o3)cc2)nc(OC)n1`, the “activity change, negative = growth inhibition” value was -5.39%.
Consider `CN(C(=O)CSc1nnc(N)s1)c1c(N)n(Cc2ccccc2)c(=O)[nH]c1=O`, for which the “activity change, negative = growth inhibition” value is -3.27%.
Same read-out and setting: then `Cc1ccc([N+](=O)[O-])cc1S(=O)(=O)N1CCCN(C)CC1`, with -1.86%; and `CC(C)(C)c1ccccc1NC(=O)CN1C(=O)NC2(CCCC2)C1=O`, with -9.88%; and `Cc1ccc(S(=O)(=O)N2[C@@H](c3ccccc3F)C(C(=O)O)=CC[C@H]2c2ccc(Cl)cc2)cc1`, with -17.6%.
`CCn1c(SCC(=O)NC2CC2)nnc1-c1ccncc1`: the “activity change, negative = growth inhibition” value was 14%.
On to `CC(C)C(NC(=O)C1CCC(C(C)(C)C)CC1)C(=O)NCCCN1CCCCC1` (centres undefined), for which the “activity change, negative = growth inhibition” value was -16.1%.
Consider `Cc1ccccc1C(=O)N1CCC(C(=O)Oc2ccc(C#N)cc2)CC1`, for which the “activity change, negative = growth inhibition” value was 3.44%.
For the compound `Cc1c(C)n(Cc2ccc(Cl)cc2)c2ccc(C(=O)NCCCN3CCOCC3)cc12`, the Potency is 18.4 µM (active).
Regarding `O=C1[C@@H](c2ccccc2)[C@@H](c2ccccc2)N1c1cccnc1`, the Potency is 8.2 µM (active).
For the compound `CCc1ccc[n+](-c2nc([O-])sc2C=O)c1`, the “activity change, negative = growth inhibition” value was 1.39%.
On the same count and under the same terms, as for `CC1(C(=O)NS(=O)(=O)Cc2cccc(Cl)c2)CCN1C(=O)Cc1ccccc1` (centres undefined), the figure is -22.5%; as for `CN(C(=O)CSc1nnc(-c2c[nH]c3ccccc23)o1)C1CCS(=O)(=O)C1` (centres undefined), -10.9%; as for `COc1cn(CC(=O)Nc2cccc(C)c2C)c(CN2CCCCC2)cc1=O`, -0.619%.
Same read-out and setting: as for `CC(C)CCN1CCN(Cc2cn[nH]c2C2CCCCC2)CC1CCO` (centres undefined), the figure is -14.3%.
Consider `COc1ccc(C(C(O)C(=O)c2c[nH]c3ccccc23)N2CCN(c3ccccc3)CC2)cc1` (centres undefined), for which the Potency is 25.9 µM (active).
Take `CN(C)N1C(N)=C(C#N)C(c2ccc(Br)cc2)C2=C1CCCC2=O` (centres undefined): the “activity change, negative = growth inhibition” value is 7.64%.
As for `COc1ccc(S(=O)(=O)N2CCN(CC(=O)NCC3(N4CCOCC4)CCCCC3)CC2)cc1`, the “activity change, negative = growth inhibition” value was -5.53%.
Consider `CCOC(=O)N1CCN(C(c2cccnc2)c2ccc3cccnc3c2O)CC1` (centres undefined), for which the Potency was 1.64 µM (active).
In the case of `Cc1ccc(NC(=O)CC(=O)Nc2ccc(C)cc2)cc1`, the Potency entry is “inactive”.
Take `CCCCNC(=O)C1CCC(=O)N1CCc1ccccc1` (centres undefined): the “activity change, negative = growth inhibition” value was 0.76%.
Same read-out and setting: as for `CCCCNC(=O)OCCSCCS(=O)(=O)c1ccc(Cl)cc1`, the figure is -14.4%.
Consider `O=C(O)/C=C/C(=O)NNc1ccc([N+](=O)[O-])cc1`, for which the Potency is 18.4 µM (active).
`C=CCN(CC=C)S(=O)(=O)c1ccc(C(=O)Nc2nc3c(s2)CCc2ccccc2-3)cc1`: the Potency was 10.3 µM (active).
Turning to `Cc1cc(/C=N/Nc2ccc([N+](=O)[O-])cn2)c(C)n1-c1cccc(C(=O)O)c1`, the “activity change, negative = growth inhibition” value was 13.9%.
Still for that read-out and setting: as for `Cc1ccc(F)c(S(=O)(=O)NC(=O)C2(C)CCN2C(=O)CCc2cccs2)c1` (centres undefined), the figure is -14.3%.
As for `N#CCCC(C#N)(c1cccnc1)N1CCOCC1` (centres undefined), the “activity change, negative = growth inhibition” value is -1.39%.
In the case of `CSc1nc(-c2ccco2)nn1C(=O)c1ccccc1Cl`, the “activity change, negative = growth inhibition” value was -11.7%.
Same read-out and setting: as for `O=S(=O)(NCCc1ccncc1)c1ccccc1`, the figure is -0.539%.
For `COC(=O)NNC1=CC(=O)CC(C)(C)C1`, the “activity change, negative = growth inhibition” value was -5.15%.
Regarding `O=C(CSc1nc2ccc(Nc3nc(N4CCOCC4)nc(N4CCOCC4)n3)cc2s1)NCc1ccco1`, the Potency was 13 µM (active).
Consider `COc1ccc(NC(=O)N2CC3(CCN(C(=O)c4cccn4C)CC3)C2)cc1`, for which the “activity change, negative = growth inhibition” value is -17.9%.
Same read-out and setting: as for `CS(=O)(=O)N(CC(=O)N1CCOCC1)c1ccc2c3c(cccc13)CC2`, the figure is -0.193%; as for `CCn1ccnc1CNC(=O)CC1C(=O)NCCN1Cc1ccc(F)cc1Cl` (centres undefined), 1.09%.
As for `O=C(O)CC(SCC(=O)Nc1ccc(Br)cc1)C(=O)O` (centres undefined), the “activity change, negative = growth inhibition” value is -10.5%.
Same read-out and setting: as for `CCCCn1c(N)c(N(CCC(C)C)C(=O)c2ccc(COc3ccccc3)o2)c(=O)[nH]c1=O`, the figure is -8.96%.
Same read-out and setting: as for `Cc1ccccc1N1C(=O)C2ON(c3ccccc3)C(c3ccncc3)C2C1=O` (centres undefined), the figure is -8.98%; as for `COc1ccc(/C=N/NC(=O)c2cccc(C(F)(F)F)c2)cc1`, -2.42%.
On to `FC(F)(F)c1ccnc(Oc2ccc(C3=NCCS3)cc2)c1`, for which the “activity change, negative = growth inhibition” value was -5.22%.
For the compound `Cc1cc(C)cc(NC(=O)C(c2ccccc2)N2CCN(CC(=O)N3CCCC3)CC2)c1` (centres undefined), the “activity change, negative = growth inhibition” value was -3.14%.
Turning to `CC(C)(C)NC(=O)CSc1nc(-c2ccc(F)cc2)cc(C(F)(F)F)n1`, the Potency is 18.4 µM (active).
Regarding `Cc1cc(C)cc(NC(=O)NCc2ccccn2)c1`, the “activity change, negative = growth inhibition” value was 19.2%.
With `c1ccc(-c2cn3c(n2)CCc2ccc4cccnc4c2-3)cc1`, the Potency was 16.4 µM (active).
